Screening data (PubChem)
Most compounds without a hit are left out; they make up all but 11% or so of the library.
HEK293 tox: cytotoxic compounds in HEK 293 cells; hit rate 6.6% among 94,000; HEK 293 viability, ATP luminescence (CellTiter-Glo), 48-72 h; AID 1345083; Potency, µM (highest dose often 115 µM), for the others: top-dose activity change, negative = cytotoxicity, usual class: inhibitors; note: nearly all actives have a fitted effect of over 60% in size
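ATP-coupled CellTiter-Glo luminescence served as viability read-out, recorded 10 min after reagent addition at room temperature. HEK 293 cells, 250 cells/well, had been incubated with pintool-transferred compound for 48 or 72 hr at 37 degree Celsius.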
Luciferase inh: Photinus pyralis luciferase inhibition; hit rate 2.5% among 76,000; purified P. pyralis luciferase, luminescence, biochemical; AID 1347043; Potency, µM (highest dose often 115 µM), actives largely listed as inhibitors; note: nearly all actives have a fitted effect of over 65% in size
Target sequence (P08659 whole entry, looked up): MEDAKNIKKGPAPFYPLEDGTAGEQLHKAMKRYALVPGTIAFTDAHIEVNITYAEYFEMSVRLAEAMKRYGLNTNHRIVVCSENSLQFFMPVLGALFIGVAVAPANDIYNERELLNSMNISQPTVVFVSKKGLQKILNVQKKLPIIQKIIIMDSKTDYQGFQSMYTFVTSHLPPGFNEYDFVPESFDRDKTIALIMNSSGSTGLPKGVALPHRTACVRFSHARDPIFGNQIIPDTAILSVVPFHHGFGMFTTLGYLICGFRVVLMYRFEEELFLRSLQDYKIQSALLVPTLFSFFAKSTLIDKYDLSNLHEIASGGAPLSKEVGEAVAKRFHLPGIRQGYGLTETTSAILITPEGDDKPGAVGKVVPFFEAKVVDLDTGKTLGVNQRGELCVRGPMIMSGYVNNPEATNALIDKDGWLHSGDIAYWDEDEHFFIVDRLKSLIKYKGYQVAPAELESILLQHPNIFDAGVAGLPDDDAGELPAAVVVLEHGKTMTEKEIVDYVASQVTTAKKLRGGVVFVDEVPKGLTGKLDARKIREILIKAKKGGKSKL
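Inhibitors were tested against purified firefly luciferase in a biochemical, low-substrate format (both substrates at 10uM) and luminescence measured with a CCD imager.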
hNpr1 antagonist: human Npr1 receptor antagonism; P16066; hit rate 1.6% among 76,000; HEK293 hNpr1 GloSensor cGMP, ANP-stimulated luminescence; Potency, µM (top dose mostly 46.3 µM), inactives show at the top dose activity change, negative = inhibition, hits mostly inhibitors; calls by dose curve; note: nearly all actives have a fitted effect of over 60% in size
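HEK293 cells stably expressing human Npr1 and cGMP GloSensor pGS-40F, loaded 2 h with 2% GloSensor reagent, given compound 30 min at room temperature. Luminescence read before and 20 min after 0.1 nM hNppA.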
NIH3T3 tox: NIH 3T3 cell cytotoxicity; NIH 3T3 viability, CellTiter-Glo ATP luminescence, 48-72 h; Potency, µM (titrated, usually from 96.7 µM), for the others: at the top dose activity change, negative = cytotoxicity, actives largely listed as inhibitors; hit rate 4.3% among 94,000; note: nearly all actives have a fitted effect of over 55% in size
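Luminescent ATP readout (CellTiter-Glo, 10 min RT) after 48 or 72 hr compound exposure of NIH 3T3 cells seeded at 400 cells/well in 1536-well format; quantitative HTS.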
An asterisk follows results filed as active; i = inactive; ? = inconclusive; nt = not tested or not shown; [ ] = remark or other dose. Unless noted, calls come from the whole dose curve; as a rule, active = well fitted curve in the direction sought with a large enough effect; inconclusive = small, poorly fitted or top-dose-only effect, or another doubt; inactive = no such curve, though single readings can be large; an effect the other way counts as inactive or inconclusive. % is set by controls: 0 for no effect and ±100 for the full control effect; potency is the fitted concentration of half-maximal effect.

SMILES | HEK293 tox | Luciferase inh | hNpr1 antagonist | NIH3T3 tox
Cc1nccn1CCCC(=O)N[C@@H]1CCOC[C@H]1OCC(=O)O | -8% | i | 0% | -14%
O=C(Cc1ccc(F)cc1)N1CCC2(CC1)CC(c1cccc(C(F)(F)F)c1)=NO2 | 50µM* | nt | nt | 40µM*
COCCCn1c(C)cc(C(=O)N[C@@H]2CN(C)C[C@H]2CN(C)C)c1C | 3% | i | 3% | 0%
Cc1nn2c(c1-c1ccccc1Oc1ccccc1)N(C(=O)c1cnccn1)CCC2 | i | i | 2%[70.6 µM] | ?
NC(=O)Cn1ccc2cc(OCC3CCN(C(=O)C4CC4)CC3)cnc21 | -20%[172 µM] | ? | -1%[70.6 µM] | ?
COc1cccc(Nc2ncc3c(n2)C(C)(C(=O)NCc2cccnc2)CC3)c1 (stereo not drawn) | 79µM* | i | -2%[70.6 µM] | ?
Cc1ccccc1S(=O)(=O)N1C[C@@H](Oc2cccnc2)C[C@H]1C(N)=O | i | i | 1% | 2%
Cn1ccnc1CNC(=O)C[C@@H]1C[C@H]2O[C@H](CNCc3cnccc3C(F)(F)F)[C@@H](O)[C@H]2O1 | -2% | i | 2% | i
CC(C)NC(=O)c1ccc2oc(-c3ccccn3)nc2c1 | ? | nt | nt | -29%
COCCNc1ncc(-c2ccc(O)c(OC)c2)c2c1OCC2 | ? | i | 1%[70.6 µM] | ?
CCCc1noc(-c2cn(C3CCN(C(=O)Cc4ccc(F)cc4)CC3)nn2)n1 | -15% | i | 0% | ?
COc1ccc(-c2cc(-c3c(C)noc3C)c3cncn3c2)cn1 | ? | i | 1%[70.6 µM] | 50µM*
Cc1noc(C)c1-c1cc2c(cc(C)n2CCN(C)C)c(Nc2ccn(C)n2)n1 | 89µM* | i | -2%[70.6 µM] | ?
COCc1noc(CCNC(=O)C2CC3(CCNCC3)CN2)n1 (stereo not drawn) | -29% | i | 4% | -3%
CSCC(=O)N(Cc1ccncc1)C1CCN(C)CC1 | -9% | i | 7% | -11%
CC(C)C[C@@H]1N[C@H](C(=O)NCC2CC2)Cc2c[nH]c3cccc1c23 | 35µM* | i | -23%[70.6 µM] | ?
Cc1nc(-c2ccccc2)n(CC(=O)Nc2cccc(C#N)c2)c(=O)c1CCO | 40µM* | i | -21% | ?
CCOC(=O)Cc1ccc(NC(=O)N2CCN(Cc3nccn3C)CC2)cc1 | -1% | i | 4% | 1%
Cc1ccc(OCc2nc(C3CCCN3C(=O)Nc3ccc(C)c(F)c3)no2)cc1 (stereo not drawn) | 89µM* | i | -23% | ?
COC(=O)CNC(=O)c1c(C)nc2cnccn12 | 1%[172 µM] | nt | nt | -13%[138 µM]
CCC(C)Cc1nccc(C2(c3ccccc3Cl)CCNCC2)n1 (stereo not drawn) | 25µM* | i | -4% | 28µM*
COc1cccc(C(=O)N2CCC(Cc3nc(C(C)C)no3)CC2)c1 | ? | i | -16% | ?
Cc1nn(-c2ccc(C(F)(F)F)cc2)c(C)c1[C@@H]1C=C[C@@H](NS(=O)(=O)c2ccccc2)C1 | 45µM* | i | -29% | 40µM*
CC#CCn1cc2c3c(cccc31)[C@H](CC(C)C)N[C@H](C(=O)NC1CC1)C2 | 89µM* | i | -11%[70.6 µM] | ?
O=C(c1ccc(Cl)cc1)N1CCC2(CC1)CC(c1cccnc1)=NO2 | -16% | nt | nt | ?
SMILES | HEK293 tox | Luciferase inh | hNpr1 antagonist | NIH3T3 tox
O=C(O)c1cccc(-c2cc(C(F)(F)F)ccc2Cl)c1 | 5% | nt | nt | i
O=C(O)Cn1ccc2cc(OCC3CCN(C(=O)CCC(F)(F)F)CC3)cnc21 | -11%[172 µM] | i | -9%[70.6 µM] | 89µM*
O=C(NCCNC(=O)c1ccccc1Cl)c1cccc(-c2ccsc2)c1 | ? | nt | nt | -17%
CSc1ccc(-c2cccc(CN3CCC(NC(=O)c4c(C)noc4C)CC3)c2)cc1 | ? | nt | nt | -23%
CO[C@H]1CN(C(C)C)[C@H]1C1CCN(C(=O)C2(c3ccccc3)CC2)CC1 | 1% | nt | nt | -1%
O=C(C1CCCN1c1nccc(Nc2ccccc2F)n1)N1CCN(Cc2ccccc2)CC1 (stereo not drawn) | 32µM* | nt | nt | ?
O=C(CN1Cc2nc(Nc3ccc(C(F)(F)F)cc3)ccc2OCC1=O)N1CCCC1 | 79µM* | i | -16%[70.6 µM] | 50µM*
CC1(c2ccccc2)N(Cc2ccc(O)cc2)C(=O)OC12CCN(C(=O)Cc1ccccc1)CC2 (stereo not drawn) | ? | i | 1% | ?
